Records with an inconclusive call do not appear. Activity calls are given as the source filed them. The call rests on the fitted dose curve; in most records, active means well fitted inhibition curve with a large enough effect; inconclusive means small, poorly fitted or top-dose-only effect; inactive means flat fitted curve, though single readings scatter. Where a SMILES comes first, the peptide text is derived from it. [ ]: non-standard residue; d: D form. Hyp = O=C(O)[CH]1C[CH](O)CN1; Phe(ol) = N[CH](CO)Cc1ccccc1; Iva = CC[C](C)(N)C(=O)O; Aib = CC(C)(N)C(=O)O

Experimental findings from PubChem BioAssay (NCATS) are described below.
On the % scale 0 is the no-effect control and ±100 the full control effect; potency means the concentration at half of the fitted maximal effect.

The first experiment concerns HEK293. The experiment is described as follows: Cytotoxic Profiling of Annotated Libraries Using Quantitative High-Throughput Screening (AID 1296008). Further: nearly all actives have a fitted effect of over 60% in size. To be noted: Five cell lines viability, CellTiter-Glo ATP luminescence, 48-72 h; max response: active compounds read low. In short, it runs like this:
(§1)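 Cytotoxicity was measured as CellTiter-Glo ATP luminescence, read after 10 min at room temperature. Compound treatment of the cells lasted 48 or 72 hr at 37 degrees Celsius in a qHTS format.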
On the technique in general: In ATP-based viability assays light output follows the ATP content of the culture.
On to `Cc1cc(-c2cnc(N)c3c(-c4ccc5scnc5c4)csc23)n(C)n1`, for which the Potency is 8.2 µM (active). `C/C(=N\N=C(N)N)c1cc(NC(=O)CCCCCCCCC(=O)Nc2cc(/C(C)=N/N=C(N)N)cc(/C(C)=N/N=C(N)N)c2)cc(/C(C)=N/N=C(N)N)c1`: the Potency was 7.31 µM (active).

In the case of `O=C(Nc1ccccc1)N1CCC(Cc2cnc3ccccc3c2)CC1`, the max response is -99.9% (inactive). As to `CNC1CN(c2ccc3c(=O)c(C(=O)O)cn(-c4nccs4)c3n2)CC1OC` (stereo unspecified), the Potency was 1.06 µM (active). With `Cc1cc(NC(=O)c2cccc(NC(=O)/C=C/CN(C)C)c2)ccc1Nc1nccc(-c2cccnc2)n1`, the Potency is 9.2 µM (active).

As for `OC(c1ccc(-c2ccc(CN3CCN(Cc4ccncc4)CC3)cc2)c(F)c1)(C(F)(F)F)C(F)(F)F`, the Potency was 5.17 µM (active).

With `C=C1C(=O)O[C@@H]2/C=C(\CO)CC/C=C(/C=O)C[C@@H](O)[C@@H]12`, the Potency was 8.2 µM (active). On the same count and under the same terms, under `CC(C)S(=O)(=O)NC[C@@H]1CC(c2ccc(N3CCCC3)c(F)c2)=NO1` stands 14.6 µM (active).

Another experiment concerns HaCat. The experiment is described as above. To be noted: Five cell lines viability, CellTiter-Glo ATP luminescence, 48-72 h; max response: active compounds read low. In short, it runs like this:
as §1
Regarding `CCn1c(-c2nonc2N)nc2c(C#CC(C)(C)O)ncc(OCC3CCCNC3)c21` (stereo unspecified), the call was inactive. Regarding `COc1cc(OC)c(NC(=O)c2ccc(Cc3cc4c(cc3C)C(C)(C)CCC4(C)C)o2)c(OC)c1`, the max response is 3.56% (inactive). As for `CC(=O)C1(C)CCC2C3C=C(C)C4=CC(=O)CCC4(C)C3CCC21C` (stereo unspecified), the max response is -54.8% (inactive). Same read-out and setting: as for `CO[C@H]1C[C@@H]2CC[C@@H](C)[C@@](O)(O2)C(=O)C(=O)N2CCCC[C@H]2C(=O)O[C@H]([C@@H](C)C[C@@H]2CC[C@@H](O)[C@H](OC)C2)CC(=O)[C@H](C)/C=C(\C)[C@@H](O)[C@@H](OC)C(=O)[C@H](C)C[C@H](C)/C=C/C=C/C=C/1C`, the figure is -8.22% (inactive). With `O=C(Nc1ccc(C(O)(C(F)(F)F)C(F)(F)F)cc1)c1ccc(C(F)(F)F)cc1`, the Potency is 8.2 µM (active).

In the case of `NC(=O)c1cnc(N[C@@H]2CCCC[C@@H]2N)nc1Nc1cccc(-n2nccn2)c1`, the Potency was 13.2 µM (active).

With `Cc1cc2c(c(=O)o1)C=C1CC[C@H]([C@H](C)Cn3cnc(=N)c4[nH]cnc43)C[C@@H]1O2`, the outcome was inactive. Consider `CC1CCCC(O)CCC/C=C/c2cc(OS(=O)(=O)O)cc(O)c2C(=O)O1` (stereo unspecified), for which the max response is 0.348% (inactive). For `CCC(C)(NC(=O)C(CCC(N)=O)NC(=O)C1CC(O)CN1C(=O)C(C)(C)NC(=O)C(C)(C)NC(=O)C(CC(C)C)NC(=O)CNC(=O)C(NC(=O)C(C)(C)NC(=O)C(C)(C)NC(=O)C(C)(C)NC(=O)C(Cc1ccccc1)NC(C)=O)C(C)C)C(=O)N1CC(O)CC1C(=O)NC(C)(C)C(=O)NC(CO)Cc1ccccc1` (stereo unspecified) (Ac-F[Aib][Aib][Aib]VGL[Aib][Aib][Hyp]Q[Iva][Hyp][Aib][Phe(ol)]; configuration not given here), the result was inactive.

Take `CCc1ccccc1OC[C@@H](O)CN[C@H]1CCCc2ccccc21`: the result was inactive. In the case of `COc1cc(/C=C2\CCCN([C@@H](C)c3ccc(F)cc3)C2=O)ccc1-n1cnc(C)c1`, the max response is 3.5% (inactive). In the case of `CC(C)(C[C@@](O)(Cc1cc2ccncc2[nH]1)C(F)(F)F)c1cc(F)ccc1O`, the max response is -2.9% (inactive). Turning to `c1cc(NCCc2c[nH]c3ccccc23)cc(Nc2ccncc2)c1`, the outcome was inactive. With `Cc1nc2ccc(-n3ncc(C(=O)c4cc5ccccc5[nH]4)c3N)cc2[nH]1`, the max response was -16.7% (inactive). Still for that read-out and setting: as for `COc1ccc(CN2CCN(C(=O)CCNC(=O)c3ccc(C(C)(C)C)cc3)CC2)cc1`, the figure is 3.77% (inactive). Still for that read-out and setting: as for `C=C1CC2OC(=O)C(COC)C2C(OC(=O)/C(C)=C\C)CC2(C)OC1=CC2=O` (stereo unspecified), the figure is -10.4% (inactive). As for `COc1ccc(CCc2nc3c(C)c(-c4c(C)noc4C)c(C)cc3n2CCN2CCOCC2)cc1`, the max response was -20.3% (inactive).

Consider `CC(=O)NC(C(=O)O[C@H]1CCC(C)(C)[C@@H]2CC=C3C(=O)OCC3(O)[C@@]12C)C(C)C` (stereo partly specified), for which the max response was 3.16% (inactive).

For `C#Cc1cccc(Nc2nc3cc(C(=O)O)ccc3c3cncnc23)c1`, the Potency is 7.31 µM (active).

As to `COC(=O)N1CC2(CC2)C[C@H](C(=O)NO)[C@H]1C(=O)N1CCN(c2ccccc2)CC1`, the Potency is 26.3 µM (active). As to `CCn1c(-c2nonc2N)nc2c(C#CCO)ncc(OCCCN)c21`, the call was inactive.

With `C=C[C@@]1(C)C=C2C(=O)C(O)=C3[C@](C)(C(=O)O)CC[C@@H]4C[C@]34[C@]2(O)C(=O)C1`, the Potency was 10.1 µM (active). On the same count and under the same terms, under `Cc1nc(NC(=O)N2CCCC2C(N)=O)sc1-c1ccnc(C(C)(C)C(F)(F)F)c1` (stereo unspecified) stands 2.31 µM (active).
